# Assay outcomes from PubChem BioAssay.
# Most compounds without a hit are left out; they make up all but 11% or so of the library.
# HEK293 tox: Cytotoxic Profiling in HEK 293 Cell Line of Diverse Libraries Using Quantitative High-Throughput Screening | HEK 293 viability, ATP luminescence (CellTiter-Glo), 48-72 h | Potency, µM (doses to about 115 µM), for the others: at the top dose activity change, negative = cytotoxicity, hits mostly inhibitors | hit rate 6.6% among 94,000 | AID 1345083, 2018; note: nearly all actives have a fitted effect of over 60% in size
#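 ATP-coupled CellTiter-Glo luminescence served as viability read-out, recorded 10 min after reagent addition at room temperature. HEK 293 cells, 250 cells/well, had been incubated with pintool-transferred compound for 48 or 72 hr at 37 degree Celsius.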
# NIH3T3 tox: Cytotoxic Profiling in NIH 3T3 Cell Line of Diverse Libraries Using Quantitative High-Throughput Screening; NIH 3T3 viability, CellTiter-Glo ATP luminescence, 48-72 h; Potency, µM (highest dose often 96.7 µM), for inactives: top-dose activity change, negative = cytotoxicity, actives largely listed as inhibitors; hit rate 4.3% among 94,000; AID 1345082, 2018; note: nearly all actives have a fitted effect of over 55% in size
#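 First NIH 3T3 cells are plated at 400 cells/well; next compound is pinned in; then plates incubate 48 or 72 hr at 37 °C; finally CellTiter-Glo is added and luminescence read after 10 min.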
# NPR1 antag: Natriuretic polypeptide receptor (hNpr1) antagonism - Primary qHTS. Atrial natriuretic peptide receptor 1 (Homo sapiens), P16066. HEK293 hNpr1 GloSensor cGMP, ANP-stimulated luminescence. Potency, µM (top dose mostly 46.3 µM), for the others: at the highest dose activity change, negative = inhibition, actives largely listed as inhibitors. hit rate 1.6% among 76,000; calls by dose curve; note: nearly all actives have a fitted effect of over 60% in size
# Target sequence (P16066 whole entry, looked up): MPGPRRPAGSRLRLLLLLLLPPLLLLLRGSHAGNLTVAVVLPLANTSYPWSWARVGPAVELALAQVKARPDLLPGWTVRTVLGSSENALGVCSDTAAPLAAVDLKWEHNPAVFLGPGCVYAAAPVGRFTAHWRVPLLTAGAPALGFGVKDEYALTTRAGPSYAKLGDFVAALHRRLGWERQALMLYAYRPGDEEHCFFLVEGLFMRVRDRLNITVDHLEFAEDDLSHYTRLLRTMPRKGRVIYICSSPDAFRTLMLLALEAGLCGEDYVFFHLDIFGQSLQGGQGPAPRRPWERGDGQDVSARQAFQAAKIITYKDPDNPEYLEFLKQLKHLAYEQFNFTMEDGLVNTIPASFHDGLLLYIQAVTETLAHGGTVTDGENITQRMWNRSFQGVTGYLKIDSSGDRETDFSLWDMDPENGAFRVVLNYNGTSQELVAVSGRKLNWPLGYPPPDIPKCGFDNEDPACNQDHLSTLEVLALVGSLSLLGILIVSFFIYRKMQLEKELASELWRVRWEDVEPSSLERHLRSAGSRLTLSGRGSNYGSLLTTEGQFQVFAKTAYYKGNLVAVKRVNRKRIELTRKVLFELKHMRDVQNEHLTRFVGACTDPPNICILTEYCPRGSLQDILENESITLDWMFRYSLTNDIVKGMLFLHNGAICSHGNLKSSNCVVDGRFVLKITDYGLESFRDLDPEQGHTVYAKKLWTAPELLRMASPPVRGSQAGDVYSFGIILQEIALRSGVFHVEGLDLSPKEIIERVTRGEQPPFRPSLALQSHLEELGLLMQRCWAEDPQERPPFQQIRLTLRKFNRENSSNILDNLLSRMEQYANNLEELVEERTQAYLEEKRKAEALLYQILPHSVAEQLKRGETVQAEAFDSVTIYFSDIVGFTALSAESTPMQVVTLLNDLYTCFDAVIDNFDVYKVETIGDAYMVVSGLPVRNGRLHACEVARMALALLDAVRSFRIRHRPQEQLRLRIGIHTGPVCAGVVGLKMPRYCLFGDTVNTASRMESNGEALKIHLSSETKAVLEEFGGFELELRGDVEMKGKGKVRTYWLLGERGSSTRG
#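 HEK293 cells stably expressing human Npr1 and cGMP GloSensor pGS-40F, loaded 2 h with 2% GloSensor reagent, given compound 30 min at room temperature. Luminescence read before and 20 min after 0.1 nM hNppA.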
# Luciferase inh: Firefly luciferase inhibition profiling of diverse chemical library using quantitative high-throughput screening; Potency, µM (highest dose often 115 µM), usual class: inhibitors; hit rate 2.5% among 76,000; purified P. pyralis luciferase, luminescence, biochemical; note: nearly all actives have a fitted effect of over 65% in size
#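 Inhibitors were tested against purified firefly luciferase in a biochemical, low-substrate format (both substrates at 10uM) and luminescence measured with a CCD imager.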
# * = called active by the depositor; i = inactive; ? = inconclusive; nt = no result given; [ ] = dose if it differs, or a comment. Unless noted, calls come from the whole dose curve; as a rule, active = well fitted curve in the direction sought with a large enough effect; inconclusive = small, poorly fitted or top-dose-only effect, or another doubt; inactive = no such curve, though single readings can be large; an effect the other way counts as inactive or inconclusive. % is set by controls: 0 for no effect and ±100 for the full control effect; potency is the fitted concentration of half-maximal effect.
SMILES,HEK293 tox,NIH3T3 tox,NPR1 antag,Luciferase inh
Cc1ccc(C)c(C(O)Cn2ccn3nc(-c4cccs4)cc3c2=O)c1 (stereo unspecified),?,-27%,-21%,i
O=C1N(C2CCN(S(=O)(=O)c3cccnc3)CC2)C(c2ccncc2)C12CCCCC2 (stereo unspecified),-3%,-4%,8%,i
COc1ccccc1Nc1ccnc(N2CCN(C(=O)c3ccc(F)cc3)CC2)n1,50µM*,22µM*,nt,nt
O=C(NC1CCCC1)C1CCCN(Cc2cccc(-c3cccs3)c2)C1 (stereo unspecified),45µM*,?,nt,nt
c1ccc(N2CCN(C3CCCN(Cc4cn[nH]c4C4CCCCC4)C3)CC2)cc1 (stereo unspecified),89µM*,-22%,-1%,i
Cc1sc2ccn(CC(C)C)c(=O)c2c1C(=O)N1CCC(C)CC1,45µM*,-1%,8%,i
O=C1CC(c2ccccc2)N(C(=O)CNC(=O)Cn2c(=O)oc3ccccc32)CCCCCCN1 (stereo unspecified),-22%,-5%,2%,i
c1cc(-c2ccnc3nc(CCC4CCCC4)nn23)ccn1,-2%,35µM*,-1%,i
O=C(Nc1ccccc1F)N1CC(Oc2ccc(-c3nc(-c4ccccc4)no3)cc2)C1,-11%,-1%,-18%,?
Cc1ccccc1C(=O)N1CCCC(C(=O)N2CCC(c3nc4ncccc4[nH]3)C2)C1 (stereo unspecified),-3%,-17%,nt,nt
O=C(NCCC1=CCCCC1)c1cc2n(n1)CC(c1ccc3c(c1)OCO3)OC2 (stereo unspecified),71µM*,?,?,i
Cc1nn(-c2ccccc2)c2c1C(C)N(C1CCN([S+](=O)([O-])c3cccs3)CC1)C2=O (stereo unspecified),?,-20%,nt,nt
Cc1ccc(CNC(=O)Cn2c(-c3ccccc3)nc(C)c(CCO)c2=O)cc1,79µM*,?,-8%,i
CC(C)C1=NOC2(CCN(Cc3ccc(C#N)cc3)C2)C1 (stereo unspecified),-9%[172 µM],i,nt,nt
CC1CCCN(c2ncnc3c2CN(C2CCNCC2)C(=O)CN3C)C1 (stereo unspecified),-8%,-2%,nt,nt
COc1ccc(CCC(=O)N2CCCC(c3nc(-c4ccccc4)no3)CCNC(=O)CC2)cc1 (stereo unspecified),89µM*,?,5%,i
O=C(Nc1ccccc1)N1Cc2[nH]cnc2C[C@H]1c1nc(-c2ccccc2)no1,-10%[172 µM],?,-21%[70.6 µM],40µM*
Cc1ccc(-c2cccc(CN3CCCC3C(=O)NC3CCC3)c2)cc1Cl (stereo unspecified),28µM*,40µM*,nt,nt
O=C(c1ccc(-c2ccco2)cc1)N1CCOC(c2ccccc2)C1 (stereo unspecified),?,?,-14%,?
COc1ccc(-c2cccc(C(=O)N3CCC(NC(=O)c4ccccc4)CC3)c2)nn1,?,-27%,nt,nt
CN(C(=O)CCc1ccsc1)C1CCCN(CCc2ccccc2)C1 (stereo unspecified),-21%,-11%,3%,i
CCc1nc2c(c(-c3ccc(O)cc3)n1)CCN(Cc1ccccc1OC)CC2,?,?,3%,i
COCCn1c2c(c(=O)n1-c1ccccc1)CCN(C(=O)COc1ccccc1)C2,-17%[172 µM],?,-4%[70.6 µM],i
COC(=O)c1ccc2nc(C[C@@H]3C[C@@H](C(C)C)[C@H](CNC(=O)C4CCC4)C=C3C)[nH]c2c1,?,?,-13%,i
CN(Cc1ccc(Oc2ncccn2)cc1)CC1CCN(CCc2ccc(F)cc2)CC1,?,50µM*,6%,i
Fc1ccc(CN2CC[C@H](c3nc4cc(Cl)ccc4o3)C2)cc1F,89µM*,?,-28%[70.6 µM],i
COc1ccc2c(c1)C(COCc1ccc(C(=O)O)cc1)=CC(C)(C)CO2,i,?,nt,nt
COc1cccc(-c2ccc(CN3CCCC(NC(=O)c4ccccc4)C3)cc2)c1 (stereo unspecified),22µM*,40µM*,nt,nt
COCCOc1ncccc1-c1noc([C@@H]2CCCN2Cc2cccc(C#N)c2)n1,?,-16%[174 µM],1%[70.6 µM],i
